The list is not random: actives were taken first. Their share in the collection is about 6.1%.
ERG Ets-DNA blk: qHTS for Small Molecule Inhibitors of the ERG Ets/DNA interaction. hit rate 0.028% among 370,000. Potency, µM (doses to about 76.9 µM), for the others: at the top dose FP activity, negative = inhibition, hits mostly inhibitors. Transcriptional regulator ERG (Homo sapiens), P11308. fluorescence polarization, His-ERG Ets domain / labelled DNA. AID 624246, 2012; active = well fitted inhibition curve with a large enough effect in the polarisation, with a control signal flat; inconclusive = small, poorly fitted or top-dose-only effect, or effect the other way, or a change in a side signal; inactive = no such curve, though single readings can be large or run the other way; the % refers to the polarisation;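 also: polarization taken with two DNA probes labelled with fluorescein and Texas red; potency is read from the fitted curve at half-maximal effect; % of control where 0% means no effect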
Target sequence (P11308 whole entry, looked up, the tested form may be a part): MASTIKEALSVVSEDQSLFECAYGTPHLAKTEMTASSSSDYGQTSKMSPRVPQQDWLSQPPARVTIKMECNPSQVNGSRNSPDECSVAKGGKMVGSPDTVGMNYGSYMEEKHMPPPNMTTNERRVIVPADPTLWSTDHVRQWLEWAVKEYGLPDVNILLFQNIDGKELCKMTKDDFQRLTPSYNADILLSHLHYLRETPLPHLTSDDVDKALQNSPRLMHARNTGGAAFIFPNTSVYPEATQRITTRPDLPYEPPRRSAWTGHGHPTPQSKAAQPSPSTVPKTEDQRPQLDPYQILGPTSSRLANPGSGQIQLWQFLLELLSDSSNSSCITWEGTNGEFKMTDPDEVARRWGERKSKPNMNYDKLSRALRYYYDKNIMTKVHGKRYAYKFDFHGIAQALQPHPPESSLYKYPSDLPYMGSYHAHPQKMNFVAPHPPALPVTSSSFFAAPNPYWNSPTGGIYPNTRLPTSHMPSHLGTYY
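His-tagged ERG Ets domain (1 uM in the protein solution; 300mM KCl, 50mM Tris-HCl, 1mM EDTA, 1mM DTT, pH 7.5) received compound, then a probe mix of 5 nM fluorescein-DNA and 100nM Texas-615-DNA. Fluorescence polarization was read for both dyes.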
D1 PAM: Potentiators of Human D1 Dopamine Receptor: qHTS; HEK293 TREx D1 cells, calcium flux, dopamine EC20 potentiation; potentiation, % at 10 µM; hit rate 0.036% among 360,000; AID 504651, 2011; in the data active = potentiation above about 30%; also: 0% is about no effect
DRD3 antagonist: qHTS of D3 Dopamine Receptor Antagonist: qHTS; D(3) dopamine receptor (Homo sapiens), P35462; D3R cells, DiscoveRx beta-arrestin luminescence, antagonist mode; active compounds read low; max response, negative = inhibition, %; hit rate 2.5% among 360,000; in the data active = max response below about -50%; inconclusive = no clear call, values can overlap the other calls; also: % is scaled to controls: 0 for no effect and ±100 for the full control effect
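Cells plated overnight at 1500 cells/well, then exposed to library compounds with dopamine controls for 90 minutes at 37 degrees C. DiscoveRx reagent added for 30–60 minutes at room temperature; luminescence read, quantitative HTS format.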
D1 antag: Antagonist of Human D 1 Dopamine Receptor: qHTS; activity change, negative = inhibition, % at 10 µM; hit rate 3.2% among 360,000; AID 504652, 2011; D(1A) dopamine receptor (Homo sapiens), P21728; HEK293 TREx D1 cells, calcium flux, dopamine EC80; active compounds read low; in the data active = activity change below about -30%; also: % is scaled to controls: 0 for no effect and ±100 for the full control effect
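Antagonism measured as reduced calcium response to an EC80 dopamine addition following 180 s compound pre-read; cells were inducible HEK293 Trex D1 plated overnight at 30 C, read kinetically at 1 cycle/sec.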
D1 agonist: Allosteric Agonists of the Human D1 Dopamine Receptor: qHTS. activation, % at 2 µM. D(1A) dopamine receptor (Homo sapiens), P21728. HEK293 T-REx D1 cells, calcium flux, agonist mode. AID 504660, 2011. hit rate 1% among 360,000; in the data active = activation above about 30%; also: 0% is about no effect
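Agonism was scored from calcium flux recorded over 180 s (1 read/s) after pintool compound addition, following a 10-cycle baseline. Cells were inducible force-coupled HEK293 TREx D1, plated overnight at 30 C and loaded with no-wash calcium dye.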
DRD3 agonist: qHTS of D3 Dopamine Receptor Agonist: qHTS | hit rate 0.58% among 410,000 | max activation, % | D3R DiscoveRx beta-arrestin cells, luminescence, 90 min | D(3) dopamine receptor (Homo sapiens), P35462; in the data active = max activation above about 30%; also: 0% is about no effect
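Agonist mode: compounds and dopamine controls were applied to plated cells for 90 min at 37 degrees C after an overnight attachment at 1500 cells/well. Luminescent read-out followed 30 - 60 minutes at room temperature with DiscoveRx detection reagent.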
Active calls of the source: *; ? = inconclusive; / = no result given.

SMILES	ERG Ets-DNA blk	D1 PAM	DRD3 antagonist	D1 antag	D1 agonist	DRD3 agonist
Cc1ccc(S(=O)(=O)NCc2csc(C)n2)cc1	-1%	3	-19	1	0	-2
CCC(C)N(C(=O)COc1ccccc1C#N)C1CCS(=O)(=O)C1 (stereo not drawn)	1%	-5	6	-3	1	0
CCc1ccc(S(=O)(=O)/N=C2\C=CC(=O)c3ccccc32)cc1	/	1	/	-3	-2	/
CCc1noc(C)c1C(=O)N1CCCC(C(=O)c2cc(F)ccc2OC)C1 (stereo not drawn)	-6%	-5	-11	0	1	11
O=C(NNC(=O)c1ccccc1O)c1ccc(Cl)c(S(=O)(=O)N2CCc3ccccc32)c1	6%	1	0	-33*	9	21
CN(CC(=O)O/N=C(\N)c1cccc([N+](=O)[O-])c1)S(=O)(=O)c1ccccc1	4%	-5	?	-3	12	-7
CC(C)(C)c1ccc2c(c1)N(CC(=O)O)C(=O)CO2	-3%	-8	-7	2	3	-11
CCC1(C)Cc2c(C#N)c(N)sc(=S)c2CO1 (stereo not drawn)	-8%	-3	-85*	6	10	-6
COc1ccccc1N1CCN(C2CCCN(Cc3c(F)cccc3F)C2)CC1 (stereo not drawn)	15%	-7	-19	-14	3	-25
CS(=O)(=O)N1CCN(C(=O)c2ccc(Br)s2)CC1	-1%	-4	-27	-32*	-2	15
CCc1ccccc1NC(=O)CSc1nc2c(oc3ccccc32)c(=O)n1-c1ccccc1F	-8%	-1	/	-2	0	-5
CN(CC(=O)Nc1ccccc1Br)C(=O)c1cc([N+](=O)[O-])ccc1N1CCOCC1	-7%	-4	8	1	1	-6
Nc1c(C(=O)O)sc2nc(-c3ccc(F)cc3)cc(-c3ccccc3)c12	17%	-2	-10	0	1	-19
O=C(Nc1ccc(S(=O)(=O)N2CCN(c3ccccc3)CC2)cc1)c1cccs1	/	-1	11	-6	8	1
c1cc(-c2nnc(-c3ccncc3)o2)ccn1	0%	-1	-7	-10	1	-3
Cc1nc(-c2ccccc2)c(-c2ccccc2)[nH]1	4%	-5	-51*	8	-1	-13
CCOC(=O)CS(=O)(=O)c1nc(-c2ccccc2)cc(C(F)(F)F)n1	0%	-4	-69*	-11	1	-28
COCC(C)NC(=O)CCS(=O)(=O)c1nc(-c2ccc(OC)cc2)cc(C(F)(F)F)n1 (stereo not drawn)	-4%	-3	-87*	-8	3	-18
COc1ccc(OC)c(C2=NS(=O)(=O)N(C)C(C(=O)NCc3cccs3)=C2)c1	-8%	-5	-1	-7	41*	1
O=C1C=C(c2cccc(CO)c2)C[C@@H](c2ccc3c(c2)OCO3)C1	4%	0	-28	/	0	6
COc1cccc(C(=O)Nc2ccc(NC(=O)c3ccco3)c(Cl)c2)c1	-1%	10	?	-9	4	-8
C=C(C)c1cccc(C(C)(C)NC(=O)NC2CCN(Cc3ccccc3)CC2)c1	-5%	1	-77*	7	6	-15
CCOc1ccc(CN(C)C(=O)CNC(=O)c2cc(OC)c(OC)c(OC)c2)cc1	4%	-7	5	-1	0	-1
CCCCC(=O)Nc1cc(C)c(NC(=O)c2ccco2)cn1	-1%	-4	8	-2	1	-2
CCOC(=O)N1CCN(C(=O)CSc2ccc3nnc(-c4cccnc4)n3n2)CC1	-5%	5	-98*	-5	5	-23
Brc1ccc2[nH]ncc2c1	/	-6	-7	-32*	2	1
Cc1noc(C)c1C(=O)N1CCC1(C)C(=O)NS(=O)(=O)c1ccc(Cl)cc1 (stereo not drawn)	/	/	-2	/	/	-3
COc1cccc(NC(=S)N2CCC(Cc3ccccc3)CC2)c1	0%	-3	-13	-37*	1	-6
Cc1ccc(S(=O)(=O)N2CCC(=O)N(CCOC(=O)Nc3cccc(Cl)c3)CC2)cc1	-11%	-5	23	-31*	3	2
O=C(c1ccccc1)c1c[nH]c(C(=O)NNc2cccc(Cl)n2)c1	6%	-2	-18	6	1	-4

From PubChem BioAssay
